Assay outcomes from PubChem.
Shown is part of a subset that was picked to be rich in hits.
HIV RNase H inh-1: HIV-1 RT RNase H inhibitors, primary screen, biochemical, fluorescence; RT-RNase H RNA/DNA duplex cleavage; 65,000 compounds, 1.9% hits; AID 565, 2006; inhibition, % at 10 µM; in the data active = inhibition above about 50%
HIV RNase H inh-2: HIV-1 RT RNase H inhibitors, retest, confirmation, biochemical. Recombinant RT RNase H, fluorescent RNA/DNA duplex cleavage. 1,000 compounds, 39% hits. shares compounds with HIV RNase H inh-1. inhibition, % at 10 µM; in the data active = inhibition above about 48%; inconclusive = no clear call, values can overlap the other calls
* = called active by the depositor.

Screening O=C(COc1ccc(Cl)cc1)Nc1ccccc1N1CCOCC1 returned HIV RNase H inh-1 0.4.
`OC(CNC1CCCCC1)CN1CCN(CC(O)CNC2CCCCC2)CC1` (configuration not stated) gave HIV RNase H inh-1 -5.2.
Cn1c(=O)c(=O)n(C)c2cc(S(=O)(=O)N3CCN(c4cccc(C(F)(F)F)c4)CC3)ccc21 was read as HIV RNase H inh-1 6.0.
For COc1ccc(CCNC(=O)c2c(O)c3c([nH]c2=O)CCCC3)cc1OC the results were HIV RNase H inh-1 -4.0.
Screening C=CCN=C(NC#N)SCC(=O)c1cccc(OC)c1 returned HIV RNase H inh-1 -2.6.
c1ccc2[nH]c(NCCCN3CCOCC3)nc2c1 was read as HIV RNase H inh-1 -4.0.
`Nc1c(C(=O)N2CCCCC2)sc(=S)n1-c1ccccc1` gave HIV RNase H inh-1 96.8* and HIV RNase H inh-2 77.4*.
`COc1ccc(-c2ccc(SCC(=O)N3CCOCC3)nn2)cc1OC` gave HIV RNase H inh-1 -0.1.
CCSc1nnc(NC(=O)c2csc3c2CCCC3)s1 was read as HIV RNase H inh-1 62.5* and HIV RNase H inh-2 inconclusive.
COc1ccc(C(=O)CSc2nn3c(=O)c(C(C)(C)C)nnc3s2)cc1 was read as HIV RNase H inh-1 -5.1.
Cc1c(C(=O)N2CCCc3ccccc32)oc2ccc(S(=O)(=O)N3CCOCC3)cc12 was read as HIV RNase H inh-1 -74.1.
CCCCN(C)CCCNC(=O)Cn1c(=O)sc2ccccc21 was read as HIV RNase H inh-1 -10.0.
For CC(=O)c1cccc(NC(=O)C2C3C=CC(C4CC34)C2C(=O)O)c1 (configuration not stated) the results were HIV RNase H inh-1 -9.4.
Screening CCOc1cc(C2CC(=O)N3CN(C4CCCCC4)CSC3=C2C#N)ccc1O (configuration not stated) returned HIV RNase H inh-1 78.7* and HIV RNase H inh-2 71.5*.
For COc1ccc(N(Cc2cc(=O)[nH]c3ccccc23)C(=O)c2ccco2)cc1 the results were HIV RNase H inh-1 8.6.
For Cc1ccc2c(C)nc(NC3=NCN(C(C)C)CN3)nc2c1 the results were HIV RNase H inh-1 0.8.
For CCn1c(=O)c(C2=NS(=O)(=O)c3ccccc3N2)c(O)c2ccccc21 the results were HIV RNase H inh-1 2.8.
`CCOc1ccc(S(=O)(=O)Nc2cc(Sc3ncn[nH]3)c3oc(=O)sc3c2)cc1` gave HIV RNase H inh-1 87.5* and HIV RNase H inh-2 37.6*.
For OCCSc1c(F)c(SCCO)c(SCCO)c(F)c1SCCO the results were HIV RNase H inh-1 -1.1.
Screening Cc1cccc(NC(=O)C2CCCN(C(=O)Nc3ccccc3)C2)c1C (configuration not stated) returned HIV RNase H inh-1 -1.1.
`Cc1cc(C)c2cc(C#N)c(SCC(=O)NCc3ccco3)nc2c1` gave HIV RNase H inh-1 72.0* and HIV RNase H inh-2 35.2.
`COC(=O)c1cc(OC)c(OC)cc1N=CC1=C(O)CC(C)(C)CC1=O` gave HIV RNase H inh-1 -7.5.
`Cc1cccc(CCNC(=O)C2CCN(S(=O)(=O)c3c(C)nn(C)c3C)CC2)c1` gave HIV RNase H inh-1 -8.3.
O=C(CSCC(=O)NCc1ccco1)NCc1ccco1 was read as HIV RNase H inh-1 -11.3.
Screening CC(=O)Cc1nsc(NC(=O)c2ccc(-c3cccc(C(F)(F)F)c3)o2)n1 returned HIV RNase H inh-1 1.0.
For CCOC(=O)c1c(NC(=O)c2nn(CC)cc2Br)sc2c1CCCCC2 the results were HIV RNase H inh-1 88.5* and HIV RNase H inh-2 2.3.
`N#CC1=C(N)SC(N)=C(C#N)C1c1c(Cl)cccc1Cl` gave HIV RNase H inh-1 -12.1.
O=C(NCC(c1cccnc1)N1CCN(c2ccccc2F)CC1)c1cccc(Cl)c1 (configuration not stated) was read as HIV RNase H inh-1 2.5.
CCCCOC(=O)Sc1nc2ccccc2o1 was read as HIV RNase H inh-1 34.8.
For O=c1/c(=C\c2cccnc2)sc2nc3ccccc3n12 the results were HIV RNase H inh-1 -29.9.
`CSc1nc(-c2ccccc2O)nc(-c2ccccc2O)n1` gave HIV RNase H inh-1 0.8.
Screening CCC(=O)N1CCc2cc(Br)cc(S(=O)(=O)N3CCN(c4ccccn4)CC3)c21 returned HIV RNase H inh-1 45.1.
`O=C(CCn1c(=O)sc2ccccc21)NCCC1=CCCCC1` gave HIV RNase H inh-1 -24.5.
N#Cc1c(N)sc2c1CCCCCC2 was read as HIV RNase H inh-1 -43.4.
Screening CN1CCN(C(=O)Cn2c(=O)oc3cc(S(=O)(=O)NCc4ccccc4)ccc32)CC1 returned HIV RNase H inh-1 -11.7.
For O=C(Cn1cnc2c(nnn2Cc2ccc(Cl)cc2)c1=O)NCc1ccco1 the results were HIV RNase H inh-1 4.3.
For COc1ccc(CC(=O)Nc2ccc(-c3nc4cc(C)ccc4o3)c(O)c2)cc1OC the results were HIV RNase H inh-1 47.7.
For CCOc1ccc2nc(NC(=O)Nc3cccs3)sc2c1 the results were HIV RNase H inh-1 -9.6.
`CCc1nnc(NC(=O)CN2C(=O)c3ccccc3C2=O)s1` gave HIV RNase H inh-1 3.8.
`c1ccc(-n2nnnc2SCc2cccc3nsnc23)cc1` gave HIV RNase H inh-1 -10.3.
CCCCOc1ccccc1NC(=O)CSc1nnnn1C(C)(C)C was read as HIV RNase H inh-1 -24.9.
Screening N#Cc1c(NC(=O)CSc2nnnn2C2CCCCC2)sc2c1CCCC2 returned HIV RNase H inh-1 -0.2.
Cn1c(=O)c2c(nc(SC3C(=O)CC(C)(C)CC3=O)n2C)n(C)c1=O was read as HIV RNase H inh-1 -2.1.
For Cc1ccc(-c2nnn(CC(=O)Nc3cccc4c3CCCC4)n2)o1 the results were HIV RNase H inh-1 70.7* and HIV RNase H inh-2 6.6.
Screening O=C(COC(=O)c1ccco1)Nc1ccc(Br)cc1 returned HIV RNase H inh-1 -1.5.
COc1ccc(N2CSC3=C(C#N)C(c4cccc(OC)c4OC)CC(=O)N3C2)cc1 (configuration not stated) was read as HIV RNase H inh-1 74.5* and HIV RNase H inh-2 34.2.
For COc1ccc(C2C(C(C)=O)=C(C)N=c3s/c(=C\c4cc(C)n(C)c4C)c(=O)n32)c(OC)c1 (configuration not stated) the results were HIV RNase H inh-1 31.6.
O=C(Nc1ccc(N2CCN(C(=O)c3ccco3)CC2)c(Cl)c1)c1cccs1 was read as HIV RNase H inh-1 7.4.
Screening Cc1oc(-c2ccccc2F)nc1CS(=O)(=O)CC(=O)NCCN(C)C1CCCCC1 returned HIV RNase H inh-1 -0.3.
`CCC(=O)N1CCc2cc(S(=O)(=O)N3CCN(c4ccccn4)CC3)ccc21` gave HIV RNase H inh-1 -8.6.
`Cc1ccc(NC(=O)CSc2nnc(-c3ccc(S(=O)(=O)N4CCCC4)cc3)o2)cc1C` gave HIV RNase H inh-1 69.7* and HIV RNase H inh-2 68.7*.
`Cc1ccc(Cn2nc(C)c(NC(=O)c3cc(-c4ccco4)on3)c2C)cc1` gave HIV RNase H inh-1 -2.8.
Screening COc1cc(C(=O)Nc2nnc(-c3sccc3C)s2)cc(OC)c1OC returned HIV RNase H inh-1 4.4.
